From PubChem BioAssay AID743262 (National Center for Advancing Translational Sciences (NCATS), 2014)
Hit rate of the full screen: of about 1,300 compounds, about 25 (2%) were called active. A call without a number means that no potency is given here. Inconclusive results (about 9%) are left out. The call rests on the fitted dose curve; in most records, active means well fitted activation curve with a large enough effect; inconclusive means small, poorly fitted or top-dose-only effect; inactive means flat fitted curve, though single readings scatter. The sample as a whole holds a higher share of actives than the screen did.

Molecular target: Glucagon-like peptide 1 receptor (Homo sapiens) (UniProt P43220)
Assay: qHTS of GLP-1 Receptor Agonists: Hit Validation
Conditions: HEK293 GLP-1R, cAMP-response luciferase, 4-6 h; series mostly up to 46.1 µM
From the text: The overall goal of this project was to develop a novel assay for discovering small molecule ligands for class B1 G protein-coupled receptors (GPCRs). Very few agonists (or inverse agonists) with generally weak activity for this entire group of physiologically important receptors are known to date. To establish proof-of-principle that this critical bottleneck can be overcome with a suitable screening approach, our studies focused on the class B1 receptor for glucagon-like peptide-1 (GLP-1R), a potential therapeutic target for diabetes and neurodegenerative disease. The assay was developed in a "mix and measure" format using a cell-based functional readout. Toward this goal, stably transfected HEK293 cell clones were established that co-express (i) a cAMP-responsive luciferase reporter gene, and (ii) GLP-1Rs that upon ligand interaction either stimulate (agonists) or inhibit (inverse agonists) luciferase activity. In different cell lines to be used for screening, expressed GLP-1Rs are specifically optimized for high sensitivity detection of either weak agonists (hypersensitive receptor) or inverse agonists (constitutively active receptor mutant). In addition, control cell lines were developed that express either the cAMP-responsive reporter gene without recombinant GLP-1Rs (enabling initial exclusion of GLP-1R independent effects of candidate probes), or the reporter gene together with wild type GLP-1Rs (for confirmation of probe activity at this receptor), or the reporter gene in combination with the constitutively active orphan receptor GPR119 (enabling initial exclusion of GLP-1R independent inhibitory effects of candidate inverse agonists). To that end, this assay was optimized for 1536-well format and screened against the MLSMR. NIH Molecular Libraries Probe Production Network [MLPCN] NIH Chemical Genomics Center [NCGC] Grant: NS064851 PI Name: Martin Beinborn, Tufts Medical Center
In a white solid 1536-well plate, 6 uL of cells are dispensed in DMEM without phenol red, 10% Nu serum, and 1% pen-strep medium. The plates are then incubated for 12 hours at 37 deg C at 5% CO2 before 23 nL of compounds are added. After a 4-6 hr incubation at37 deg C and 5% CO2, 3 uL of detection reagent are added and after a 12 min incubation at RT, a luminescent read is obtained on the ViewLux.
Potency means the concentration at half of the fitted maximal effect.

Glucagon-like peptide 1 receptor (Homo sapiens), sequence (P43220 whole entry, looked up): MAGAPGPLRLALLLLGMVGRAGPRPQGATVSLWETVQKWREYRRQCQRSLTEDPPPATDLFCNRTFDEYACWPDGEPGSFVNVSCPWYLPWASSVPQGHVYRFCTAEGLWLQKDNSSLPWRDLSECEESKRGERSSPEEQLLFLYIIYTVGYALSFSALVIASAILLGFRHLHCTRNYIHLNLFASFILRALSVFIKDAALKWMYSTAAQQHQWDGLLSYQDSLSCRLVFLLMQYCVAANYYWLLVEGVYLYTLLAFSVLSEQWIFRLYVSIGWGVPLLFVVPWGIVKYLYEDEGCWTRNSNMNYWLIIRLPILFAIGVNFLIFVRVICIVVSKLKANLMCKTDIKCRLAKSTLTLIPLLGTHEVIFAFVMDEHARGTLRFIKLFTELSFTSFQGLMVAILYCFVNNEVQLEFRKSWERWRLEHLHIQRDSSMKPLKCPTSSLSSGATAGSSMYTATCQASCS

Row | Structure (SMILES) | Potency
1 | O=c1[nH]cnc2nc(-c3ccc(N(CCCl)CCCl)cc3)[nH]c12 | inactive
2 | CN1CCN=C(c2ccccc2)c2cc(Cl)ccc21 | inactive
3 | C[C@@H]1CN([C@H](C)CO)C(=O)CCCn2cc(nn2)CO[C@H]1CN(C)C(=O)Oc1ccc2ccccc2c1 | inactive
4 | CC(Cc1ccc(O)cc1)NCC(O)c1ccc(O)c(O)c1 (stereo not given) | 9.2 nM (active)
5 | N#Cc1c(/N=C/c2ccc(O)cc2O)sc2c1C1CCN2CC1 | inactive
